Data: PubChem BioAssay (NCATS)
Values joined by “and” are separate entries in the source; they are usually repeats but may differ in a detail not shown here. Identical values can stand only once. Records with an inconclusive call do not appear. Active and inactive are the calls of the source. Unless noted, calls follow the shape of the dose curve; as a rule, active = well fitted curve in either direction with a large enough effect (not every such curve was filed as active); inconclusive = small, poorly fitted or top-dose-only effect, or another doubt; inactive = flat fitted curve, though single readings scatter.

Assays:
[1] = AP1 Signaling Pathway (AID 357); settings: ME-180 AP-1-bla reporter, EGF-induced, beta-lactamase ratio, 5 h;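 also: ME-180 reporter cells stimulated with EGF at its EC50 level; % is scaled to controls: 0 for no effect and ±100 for the full control effect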
In short: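 Read-out was the 460nm/530nm emission ratio (excitation 405nm) after CCF4 loading for 2.5 hours at room temperature. Cells carried an AP-1-driven beta-lactamase reporter, were stimulated with EC50 EGF plus compound for 5 hours, and AC50 values came from titrations.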

[2] = Stat Signaling Pathway (AID 446); settings: ME-180 (cervical carcinoma) SIE beta-lactamase reporter, IL-6 stimulated, 5 h;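 also: ME-180 cervical cancer cells given 40 pM IL-6 alongside compound; SIE-controlled beta-lactamase reporter measured as 460/530 nm FRET emission ratio; % is scaled to controls: 0 for no effect and ±100 for the full control effect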
In short: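 Compound effects on IL-6-induced STAT reporter activity were measured in ME-180 cells. After overnight culture, cells were co-treated with 40 pM IL-6 for 5 hrs before beta-lactamase substrate loading at room temperature.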

[3] = target: Cytochrome P450 1A2 (Homo sapiens) (UniProt P05177); assay: p450-cyp1a2 (AID 410; calls by dose curve; also: potency is read from the fitted curve at half-maximal effect;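 as to activity change, negative = inhibition: -100% = full effect of reference inhibitor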); settings: recombinant CYP1A2, luciferin-ME demethylation, luminescence; series mostly up to 25.6 µM
Sequence of Cytochrome P450 1A2 (Homo sapiens) (P05177 whole entry, looked up): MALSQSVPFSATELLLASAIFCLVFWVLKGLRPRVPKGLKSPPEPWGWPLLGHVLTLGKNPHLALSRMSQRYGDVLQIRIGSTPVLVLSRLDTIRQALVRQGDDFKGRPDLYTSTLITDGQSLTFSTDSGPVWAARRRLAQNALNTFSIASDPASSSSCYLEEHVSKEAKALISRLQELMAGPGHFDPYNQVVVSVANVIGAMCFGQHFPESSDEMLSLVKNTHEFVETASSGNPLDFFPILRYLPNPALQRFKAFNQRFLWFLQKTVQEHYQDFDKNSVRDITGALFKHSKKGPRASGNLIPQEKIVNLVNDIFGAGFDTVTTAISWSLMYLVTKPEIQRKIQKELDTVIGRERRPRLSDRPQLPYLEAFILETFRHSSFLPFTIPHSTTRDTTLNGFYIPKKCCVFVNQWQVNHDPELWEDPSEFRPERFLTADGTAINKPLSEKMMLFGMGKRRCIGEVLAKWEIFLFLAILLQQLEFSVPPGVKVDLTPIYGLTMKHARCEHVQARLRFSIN
In short: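 Luminescent demethylation readout: Luciferin-ME (100uM, equal to Km) turned over by 20nM CYP1A2 for 60 min at room temperature after NADPH regeneration addition, following 10 min compound preincubation. Normalization used 57 uM furafylline as full inhibition.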

[4] = target: Glucocorticoid receptor (Homo sapiens) (UniProt P04150); assay: GR-GFP Redistribution (AID 450;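 active = compounds whose dose series gives a full or clear partial fitted curve of increased nuclear translocation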; also: potency is read from the fitted curve at half-maximal effect); settings: U2OS GR-GFP nuclear translocation, laser cytometry, 2 h
Sequence of Glucocorticoid receptor (Homo sapiens) (P04150 whole entry, looked up, the tested form may be a part): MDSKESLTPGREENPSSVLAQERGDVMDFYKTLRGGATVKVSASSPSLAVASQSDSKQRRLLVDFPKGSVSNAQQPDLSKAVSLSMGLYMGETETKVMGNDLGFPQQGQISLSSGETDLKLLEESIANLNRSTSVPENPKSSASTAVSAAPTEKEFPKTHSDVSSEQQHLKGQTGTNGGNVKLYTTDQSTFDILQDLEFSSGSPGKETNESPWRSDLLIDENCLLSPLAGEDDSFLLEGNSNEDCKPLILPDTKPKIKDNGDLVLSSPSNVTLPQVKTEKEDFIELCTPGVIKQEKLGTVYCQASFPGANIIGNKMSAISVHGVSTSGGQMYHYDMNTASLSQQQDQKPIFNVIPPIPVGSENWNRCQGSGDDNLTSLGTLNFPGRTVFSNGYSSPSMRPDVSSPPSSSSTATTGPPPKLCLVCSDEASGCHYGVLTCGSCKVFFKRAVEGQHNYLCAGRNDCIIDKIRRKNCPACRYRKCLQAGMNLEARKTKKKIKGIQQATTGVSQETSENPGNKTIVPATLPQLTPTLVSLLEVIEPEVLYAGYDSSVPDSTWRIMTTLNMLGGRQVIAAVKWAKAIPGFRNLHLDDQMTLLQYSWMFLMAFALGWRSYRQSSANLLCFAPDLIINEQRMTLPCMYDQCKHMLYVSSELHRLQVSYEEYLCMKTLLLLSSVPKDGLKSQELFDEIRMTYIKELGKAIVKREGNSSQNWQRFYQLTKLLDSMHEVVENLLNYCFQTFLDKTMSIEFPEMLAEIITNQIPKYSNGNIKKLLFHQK

[5] = Cell Viability - BJ (AID 421; calls by dose curve;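 also: potency is read from the fitted curve at half-maximal effect; cells exposed to compound for 40 hours at 37 °C before readout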); settings: BJ fibroblast viability, qHTS
In short: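 Luminescent ATP signal (CellTiter-Glo, 20 min at room temperature) served as the read-out of viable BJ cells after 40 hours of compound treatment. Responses were scaled between DMSO and 100 uM tamoxifen, and AC50 values were obtained by Hill modeling.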

[6] = Cell Viability - Jurkat (AID 426;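 active = dose-dependent loss of cell ATP signal giving a full or clear fitted curve, ranked by lower potency value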;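 also: potency is read from the fitted curve at half-maximal effect; cells exposed to compound for 40 hours at 37 °C before ATP read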); settings: qHTS
In short: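 Cytotoxicity taken as drop in cellular ATP (CellTiter-Glo luminescence, 20 min room temperature) after 40 hr, 37C treatment of 5000 Jurkat Clone E6-1 cells per well; concentration-response fitted with Hill equation for AC50.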

[7] = Cell Viability - Hek293 (AID 427;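 active = compounds whose dose-response curve shows a full or clear partial loss of cell viability, called from curve shape rather than a numeric limit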;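 also: potency is read from the fitted curve at half-maximal effect; cells exposed to compound for 40 hours at 37 °C before reading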); settings: qHTS
In short: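 Luminescent ATP read-out (CellTiter-Glo, 20 min RT) after 40 hr compound exposure at 37 °C in complete medium. Signal normalized to DMSO (basal) and 100 uM tamoxifen (100% inhibition); concentration-response fitted with the standard Hill equation to give AC50.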

[8] = Cell Viability - HepG2 (AID 433; calls by dose curve;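 also: potency is read from the fitted curve at half-maximal effect; potency for ATP loss meaning cytotoxicity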); settings: qHTS
In short: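 HepG2 hepatocellular carcinoma cells (1500/well) were treated with compounds for 40 h at 37 °C in complete medium; intracellular ATP was read by CellTiter-Glo luminescence. Data were normalized to DMSO and 100 uM tamoxifen, and AC50 came from Hill fits.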

[9] = Cell Viability - MRC5 (AID 434; calls by dose curve;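 also: potency is read from the fitted curve at half-maximal effect; potency reflects cytotoxicity seen as loss of intracellular ATP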); settings: MRC5 lung fibroblast viability, qHTS
In short: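 Decrease in intracellular ATP, quantified by luciferase light output, reflects compound toxicity toward MRC5 cells exposed for 40 hr in complete culture medium. Concentration-response curves, scaled between DMSO and 100 uM tamoxifen, gave AC50 values.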

[10] = Cell Viability - SK-N-SH (AID 435; calls by dose curve; also: potency is read from the fitted curve at half-maximal effect); settings: SK-N-SH neuroblastoma cell viability qHTS
In short: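 SK-N-SH human neuroblastoma cells (1500/well) were exposed to compounds in complete medium for 40 h at 37 °C, and intracellular ATP was then measured by CellTiter-Glo luminescence. AC50 was taken from Hill fits, normalized to DMSO and 100 uM tamoxifen.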

[11] = Cell Viability - N2a (AID 540; active = well fitted curve in the direction sought with a large enough effect; an effect the other way counts as inactive or inconclusive;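 also: plate controls were DMSO alone for no effect and tamoxifen control for full effect; nearly all actives have a fitted effect of over 45% in size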); settings: N2a mouse neuroblastoma cell viability; activity change, negative = cytotoxicity: at 92.2 µM (top of the series)
In short: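 CellTiter-Glo ATP luminescence, read 20 min after reagent at room temperature, reported viability following 40 h compound treatment at 37 °C. N2a mouse neuroblastoma cells seeded 1500/well; Hill equation gave AC50.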

[12] = Cell Viability - NIH 3T3 (AID 541; active = well fitted curve in the direction sought with a large enough effect; an effect the other way counts as inactive or inconclusive;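 also: plate controls were DMSO alone for no effect and tamoxifen positive control for full effect; nearly all actives have a fitted effect of over 25% in size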); settings: NIH 3T3 cell viability, qHTS; activity change, negative = cytotoxicity: at 92.2 µM (top of the series)
In short: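 Intracellular ATP (CellTiter-Glo luminescence, 20 min at room temperature) measured after 40 hr compound exposure at 37 °C of 1000 NIH 3T3 mouse fibroblasts/well in complete medium; AC50 derived by Hill-equation modelling of qHTS concentration-response curves.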

[13] = Cell Viability - HUV-EC-C (AID 542; active = well fitted curve in the direction sought with a large enough effect; an effect the other way counts as inactive or inconclusive; also: % is scaled to controls: 0 for no effect and ±100 for the full control effect; nearly all actives have a fitted effect of over 35% in size); settings: HUV-EC-C endothelial cell viability, qHTS; series mostly up to 92.2 µM
In short: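 CellTiter-Glo luminescence measured ATP loss in HUV-EC-C cells (1000/well) after 40 hr compound exposure at 37 °C, in complete culture medium. Concentration-response data were Hill-fitted to give AC50.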

[14] = Cell Viability - H-4-II-E (AID 543; active = well fitted curve in the direction sought with a large enough effect; an effect the other way counts as inactive or inconclusive; also: % is scaled to controls: 0 for no effect and ±100 for the full control effect; nearly all actives have a fitted effect of over 35% in size); settings: H-4-II-E rat hepatoma viability; series mostly up to 92.2 µM
In short: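 CellTiter-Glo luminescence (intracellular ATP) measured after 40 h compound exposure at 37 °C in H-4-II-E rat hepatoma cells seeded at 1500/well. Values are AC50s fitted with the standard Hill equation.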

[15] = Cell Viability - SH-SY5Y (AID 544; active = well fitted curve in the direction sought with a large enough effect; an effect the other way counts as inactive or inconclusive;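 also: 0% = DMSO alone and -100% = 100 µM tamoxifen; nearly all actives have a fitted effect of over 55% in size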); settings: SH-SY5Y neuroblastoma cell viability; series mostly up to 92.2 µM
In short: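 Cytotoxicity measured via ATP-dependent luciferase luminescence (CellTiter-Glo) following 40 h, 37 °C exposure of 1500 SH-SY5Y cells per well. Concentration-response data were fitted with the standard Hill equation to give AC50.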

[16] = Cell Viability - Renal Proximal Tubule (AID 545; active = well fitted curve in the direction sought with a large enough effect; an effect the other way counts as inactive or inconclusive;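 also: 0% = DMSO only and -100% = 100 µM tamoxifen; nearly all actives have a fitted effect of over 40% in size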); settings: renal proximal tubule cells viability, primary cells of rat origin; series mostly up to 91.7 µM
In short: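 Primary rat renal proximal tubule cells (1000/well) were treated with compounds for 40 hr at 37 °C in complete medium. Intracellular ATP was measured by CellTiter-Glo luminescence, and AC50 values came from Hill-equation fits of concentration-response data.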

[17] = NFAT Signaling Pathway (AID 444); settings: Jurkat NFAT-bla M1, carbachol, beta-lactamase ratio, 5 h;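 also: carbachol stimulus at about its EC50 of 1 µM final; % is scaled to controls: 0 for no effect and ±100 for the full control effect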
In short: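 Jurkat cells carrying an NFAT-driven β-lactamase reporter and co-transfected muscarinic M1 receptor were treated with compound plus carbachol (1 uM final, an EC50 level) for 5 h at 37 °C. CCF4 loading followed for 1 h at RT; 460/530 nm ratio gave %activity.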

[18] = target: Glucocorticoid receptor (Homo sapiens) (UniProt P04150); assay: GR-EFC Redistribution (AID 451; calls by dose curve; also: potency is read from the fitted curve at half-maximal effect); settings: CHO-K1 GR-EFC translocation, beta-gal luminescence, 2 h
In short: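 CHO-K1 cells stably expressing nuclear-localized β-gal enzyme acceptor and GR fused C-terminally to the enzyme donor fragment; ligand-driven nuclear translocation restores β-gal by complementation. Compounds titrated up to 46 uM final, 2 h at 37 °C; luminescence read.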

CC(=O)OCC(=O)[C@@]1(O)CC[C@H]2[C@@H]3CCC4=CC(=O)CC[C@]4(C)[C@H]3C(=O)C[C@@]21C
inactive: activity change, negative = inhibition ([1]; at 17.2 µM (top of the series)) 0.362% | activity, negative = inhibition ([2]; at 17.2 µM (top of the series)) 11.3%

CN(C)CCCN1c2ccccc2CCc2ccccc21
inactive: Potency [3] | activity, negative = inhibition ([2]; at 17.2 µM (top of the series)) 2.6% and 1.4%

CCCc1c(OCCCCc2nn[nH]n2)ccc(C(C)=O)c1O
inactive: activity change, negative = inhibition ([1]; at 17.2 µM (top of the series)) -20.5% | activity, negative = inhibition ([2]; at 17.2 µM (top of the series)) -12.8% | Potency [4] > 20.6 µM

[Cl][In]([Cl])[Cl]
inactive: Potency [5] > 92 µM | Potency [6] > 92 µM | Potency [7] > 92 µM | Potency [8] > 92 µM | Potency [9] > 92 µM | Potency [10] > 92 µM | activity change, negative = cytotoxicity [11] -0.39% | Potency [12] | Potency [13] | Potency [14] | Potency [15] | Potency [16]

NCCNCCNCCN
inactive: Potency [5] > 92 µM | Potency [6] > 92 µM | Potency [7] > 92 µM | Potency [8] > 92 µM | Potency [9] > 92 µM | Potency [10] > 92 µM | activity change, negative = cytotoxicity [11] -20% | Potency [12] | Potency [13] | Potency [14] | Potency [15] | Potency [16]

CC[C@H]1CN2CCc3cc(OC)c(OC)cc3[C@@H]2C[C@@H]1C[C@H]1NCCc2cc(OC)c(OC)cc21
active: activity change, negative = inhibition ([1]; at 17.2 µM (top of the series)) -119% | activity change, negative = inhibition ([17]; at 17.2 µM (top of the series)) -131% | activity, negative = inhibition ([2]; at 17.2 µM (top of the series)) -96.7%
inactive: Potency [4] > 20.6 µM

CN(C)CCC=C1c2ccccc2CCc2ccccc21
active: Potency [3] 15.8 µM | activity change, negative = inhibition ([17]; at 17.2 µM (top of the series)) -80%
inactive: activity, negative = inhibition ([2]; at 17.2 µM (top of the series)) -2.52% and 2.81% | activity, negative = inhibition ([2]; at 38 µM (top of the series)) 28.3% | Potency [4] > 46 µM and > 20.6 µM | Potency [18] > 46 µM and > 20.6 µM

CC1=C(/C=C/C(C)=C/C=C/C(C)=C/C(=O)O)C(C)(C)CCC1
inactive: activity change, negative = inhibition ([1]; at 17.2 µM (top of the series)) -14.6% | Potency [4] > 20.6 µM

CCCCCCCCCCCCCCCC(=O)NCCO
inactive: activity change, negative = inhibition ([1]; at 38 µM (top of the series)) 11.1% | activity change, negative = inhibition ([17]; at 38 µM (top of the series)) 9.44% | activity, negative = inhibition ([2]; at 38 µM (top of the series)) -2.15%

O=c1cc(CO)occ1O
inactive: Potency [3] | Potency [4] > 46 µM | Potency [18] > 46 µM

Nc1ncnc2c1ncn2[C@@H]1O[C@H](CO)[C@@H](O)[C@H]1O
inactive: activity change, negative = inhibition ([17]; at 17.2 µM (top of the series)) -4.17% | Potency [4] > 20.6 µM
